# According to PubChem BioAssay AID493169 (National Center for Advancing Translational Sciences (NCATS), 2011):
# Inconclusive results are not listed. Where a call stands in place of a potency, no number is given. Active and inactive are the calls of the source. Calls come from the whole dose curve; as a rule, active = well fitted inhibition curve with a large enough effect; inconclusive = small, poorly fitted or top-dose-only effect; inactive = flat fitted curve, though single readings scatter.
# Experiment: CHOP2 Reporter Counterscreen Assay for Inhibitors of Ubiquitin-specific Protease USP2a;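 note: activated enterokinase alone at 50 pM in a cell-free format rather than USP2a or CHOP2; nearly all actives have a fitted effect of over 55% in size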
# Settings: purified enterokinase, fluorogenic substrate, 485/531 nm; series mostly up to 38.3 µM
# Procedure, shortened: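 Cell-free counterscreen with pre-activated enterokinase alone (50 pM final) in 20mM Tris-HCl pH 8.0, 2mM CaCl2, 2mM beta-mercaptoethanol, 0.05% CHAPS; compound preincubation 30 min RT, reporter substrate 25nM final, fluorescence read after 10 min (Ex 485/Em 531).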
# Potency is the fitted concentration of half-maximal effect.
row,Compound,Potency
1,O=[N+]([O-])c1c(NCCO)cc(N2CCN(Cc3ccc4c(c3)OCO4)CC2)c2nonc12,inactive
2,O=C1NCC(CN(c2ccccc2)c2ccccc2)O1 (stereo unspecified),inactive
3,O=C(Nc1ccc(Nc2ccncc2)cc1)c1ccc(Nc2ccnc3ccc([N+](=O)[O-])cc23)cc1,3.55 µM (active)
4,Cc1ccc(NC(=O)CS(=O)CC(=O)Nc2ccc(N3CCOCC3)cc2)cc1Cl (stereo unspecified),inactive
5,COc1cccc(OC)c1-c1nn2c(-c3cc(-c4ccccc4)n[nH]3)nnc2s1,5.62 µM (active)
6,FC(F)(F)C1=Nc2cccc3cccc(c23)N1,inactive
7,COc1cc(/C=C/c2cc[n+](C)cc2)ccc1OCC(=O)Nc1ccc(Cl)c(Cl)c1,11.2 µM (active)
8,NC1=NC(=O)/C(=C/c2cccc(-c3ccc(S(N)(=O)=O)cc3)c2)S1,inactive
9,CCOC(=O)c1sc(NC(=O)Nc2ccccc2)cc1C,inactive
10,Cc1sc2nc(CN3CCN(c4ccc(O)cc4)CC3)[nH]c(=O)c2c1C,inactive
11,O=C(CSc1nnc(SCc2ccccc2)s1)N/N=C/C=C/c1ccco1,2.51 µM (active)
12,O=C(Nc1ccc(N2CCCC2)cc1)c1ccc(Br)cc1,5.01 µM (active)
13,CCCCC1CCC(C(=O)Nc2ccc(S(=O)(=O)Nc3nccs3)cc2)CC1 (stereo unspecified),inactive
14,O=C(Nc1cccc(C(F)(F)F)c1)/C(=C\c1ccco1)NC(=O)c1cccs1,inactive
15,O=C(COc1ccccc1)NCc1nnc(SCC(=O)Nc2nccs2)n1-c1ccccc1,inactive
16,C=CCOc1cccc(C2C(C(=O)c3ccco3)=C(O)C(=O)N2CCN(CC)CC)c1 (stereo unspecified),inactive
17,Cc1ccc(NC(=O)Cn2nc(C)c3ccccc3c2=O)cc1F,inactive
18,CCOc1ccccc1C(=O)NC1CC2CCCC(C1)N2C1CC1 (stereo unspecified),inactive
19,CC[C@]12c3[nH]c4cc(-c5ccco5)ccc4c3CCN1C(=O)[C@@H](CC(=O)NC/C=C(\C)CCC=C(C)C)C[C@@H]2C(=O)N1CCN(C(=O)C2CC2)CC1,inactive
20,O=C(NC(=S)N1CCCc2ccccc21)c1ccc([N+](=O)[O-])cc1,inactive
21,O=C(C1CCCN(S(=O)(=O)c2cccc3cccnc23)C1)N1CCN(c2ccccc2F)CC1 (stereo unspecified),inactive
